Data: PubChem BioAssay (Tox21)
Several values for one entry are separate records, joined by “and”; a condition that tells them apart may be missing. Identical values can stand only once. Records with an inconclusive call do not appear. Activity calls are given as the source filed them. Unless noted, calls follow the shape of the full dose curve.

Assays:
[1] = Nuclear factor erythroid 2-related factor 2/antioxidant responsive element (Nrf2/ARE) small molecule agonists: qHTS cell viability counter screen in human keratinocytes (AID 1919968; active = well fitted curve in the direction sought with a large enough effect in the repeat runs; an effect the other way counts as inactive or inconclusive; also: nearly all actives have a fitted effect of over 55% in size; also: potency is read from the fitted curve at half-maximal effect)
Summary of the method: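 After a 5 h attachment period, ARE-reporter keratinocytes were dosed with compounds in DMSO and then cultured 23 h at 37 C. Cell viability came from CellTiter-Fluor signal read after a further 1 h.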

[2] = Nuclear factor erythroid 2-related factor 2/antioxidant responsive element (Nrf2/ARE) small molecule agonists: luciferase reporter gene qHTS assay in human keratinocytes (AID 1919969); also: nearly all actives have a fitted effect of over 35% in size; also: potency is read from the fitted curve at half-maximal effect
[3] = target: Gonadotropin-releasing hormone receptor (Homo sapiens) (UniProt P30968); assay: Human gonadotropin-releasing hormone receptor (GnRHR) small molecule agonists, calcium flux assay in GnRHR-HEK293 cells (AID 1920063); also: nearly all actives have a fitted effect of over 35% in size
Summary of the method: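 We seeded human GnRHR-expressing HEK293 cells for 18 hours, loaded them with calcium dye for an hour at 37 C, added test compounds, and recorded fluorescence intensity kinetically for three minutes.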

[4] = target: KiSS-1 receptor (Homo sapiens) (UniProt Q969F8); assay: Human kisspeptin (KISS1R) small molecule agonists, calcium flux assay in KISS1R-HEK293 cells (AID 1920064; active = well fitted curve in the direction sought with a large enough effect in the repeat runs; an effect the other way counts as inactive or inconclusive)
Summary of the method: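 Kinetic calcium assay, 1 s sampling over 3 min at Ex/Em 480/540, in HEK293 cells engineered with human KISS1R; compounds delivered in DMSO after 1 h dye loading.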

[5] = G protein-coupled receptor (GPCR) small molecule agonists, calcium flux assay: HEK293 wild type cell line counter screen (AID 1920065)
Summary of the method: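 Calcium-sensitive dye, loaded 1 h at 37 C into cells cultured 18 h, reports compound-evoked calcium release as fluorescence (Ex/Em 480/540), measured over 3 min. Agonist mode; 15-point titrations, triplicate.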

[6] = p53 small molecule agonists, cell-based qHTS assay with human liver microsomes (AID 1963577)
Summary of the method: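 p53RE-bla cells, 4,000/well, compound added after 5 h, with human liver microsomes 0.5 mg/mL and NADPH 0.5 mg/mL final; 16 h at 37 C, then LiveBLAzer 2 h RT, fluorescence.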

[7] = p53 small molecule agonists, cell-based qHTS assay with rat liver microsomes (AID 1963578)
Summary of the method: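 p53RE-bla cells, 4,000/well, pre-incubated 5 h, then given compounds plus rat liver microsomes (0.5 mg/mL final) and NADPH (0.5 mg/mL final). Incubation 16 h at 37 C; beta-lactamase reporter read by LiveBLAzer fluorescence after 2 h at room temperature.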

[8] = p53 small molecule agonists, cell-based qHTS assay with human liver microsomes: qHTS cell viability counter screen (AID 1963579); also: nearly all actives have a fitted effect of over 45% in size; also: potency is read from the fitted curve at half-maximal effect
Summary of the method: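 p53RE-bla cells, 4,000/well, dosed 5 hours after plating, with human liver microsomes (0.5 mg/mL final) plus NADPH (0.5 mg/mL final), 16 hours at 37 C. Viability read as CellTiter-Glo luminescence after 30 min at room temperature.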

[9] = p53 small molecule agonists, cell-based qHTS assay with rat liver microsomes: qHTS cell viability counter screen (AID 1963580); also: nearly all actives have a fitted effect of over 45% in size
Summary of the method: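 Viability is assessed in parallel with the p53 reporter read: HCT-116 p53RE-bla cells receive compounds plus rat microsomes and NADPH (0.5 mg/mL final apiece), incubate 16 h at 37 C, and then CellTiter-Glo luminescence is recorded.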

[10] = p53 small molecule agonists, cell-based qHTS assay (AID 1963582; active = well fitted activation curve with a large enough effect in the signal ratio in the repeat runs, not every such curve was filed as active; the % refers to the signal ratio)
Summary of the method: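 In this cell-based concentration-response screen, a p53 response element drives beta-lactamase; cells received DMSO-borne compounds after 5 h culture and were incubated a further 16 h before FRET substrate development.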

[11] = target: 5-hydroxytryptamine receptor 2A (Homo sapiens) (UniProt P28223); assay: 5-hydroxytryptamine receptor 2A (HTR2A) small molecule antagonists, cell-based qHTS assay (AID 1963586); also: nearly all actives have a fitted effect of over 45% in size
Summary of the method: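 Antagonist-mode intracellular calcium assay: DOI (4 nM) added after 5 min compound pre-incubation at room temperature to dye-loaded HTR2A-CHO cells. Fluorescence followed for 3 min, sampled every second.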

[12] = target: 5-hydroxytryptamine receptor 2A (Homo sapiens) (UniProt P28223); assay: 5-hydroxytryptamine receptor 2A (HTR2A) small molecule agonists, cell-based qHTS assay (AID 1963587); also: nearly all actives have a fitted effect of over 30% in size
Summary of the method: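 CHO cells stably expressing human HTR2A, plated 18 h, loaded with calcium dye 1 h at 37 C. Agonist mode: compounds added and intracellular calcium fluorescence recorded kinetically for 2 min at 1 sec intervals.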

[13] = target: Muscarinic acetylcholine receptor M1 (Homo sapiens) (UniProt P11229); assay: Cholinergic receptor muscarinic 1 (CHRM1) small molecule antagonists, cell-based qHTS assay (AID 1963588); also: nearly all actives have a fitted effect of over 40% in size
Summary of the method: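 CHRM1-CHO calcium-flux assay, antagonist mode. Cells were seeded 18 h, dye-loaded 1 h at 37 C and given compound for 5 min at RT, then acetylcholine was added at 50nM. FDSS fluorescence was read 3 min; 15 concentrations, three runs.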

[14] = target: Muscarinic acetylcholine receptor M1 (Homo sapiens) (UniProt P11229); assay: Cholinergic receptor muscarinic 1 (CHRM1) small molecule agonists, cell-based qHTS assay (AID 1963589); also: nearly all actives have a fitted effect of over 35% in size
Summary of the method: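 Measures agonist-induced intracellular calcium rise. Stable human CHRM1 CHO line, 1 h dye load at 37 C, compounds from DMSO, kinetic fluorescence read.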

[15] = cAMP Responsive Elements (CRE) small molecule antagonists, cell-based qHTS assay (AID 1963591; active = well fitted inhibition curve with a large enough effect in the signal ratio in the repeat runs, not every such curve was filed as active; the % refers to the signal ratio)
Summary of the method: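 HEK293T cells carrying a CRE-driven beta-lactamase reporter receive compound and NKH477 (0.25 uM final) for 3 h. Fluorescence from LiveBLAzer B/G FRET substrate is read after 2 h at room temperature.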

[16] = target: Beta-2 adrenergic receptor (Homo sapiens) (UniProt P07550); assay: Adrenergic beta2 receptor (ADRB2) small molecule antagonists, cell-based qHTS assay (AID 1963592); also: series mostly up to about 92 µM; nearly all actives have a fitted effect of over 50% in size
Summary of the method: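 Cells (CHO, stable ADRB2 overexpression) incubated 18-20hr at 37C; compounds added from DMSO; agonist mix (1nM isoproterenol, 100uM IBMX, 25uM Ro-20-1724) added; 0.5hr RT; d2-cAMP and anti-cAMP-cryptate added; 1hr RT; 665/615 nm read.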

[17] = target: D(2) dopamine receptor (Homo sapiens) (UniProt P14416); assay: Dopamine D2 receptor (DRD2) small molecule agonists, cell-based qHTS assay (AID 1963594); also: nearly all actives have a fitted effect of over 35% in size
Summary of the method: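 HEK293 cells stably expressing human DRD2, pre-treated with PDE inhibitor Ro20-1724 (0.1 mM final) and compound 10 min at room temperature, then stimulated with NKH477 (200nM […]) for 30 min. cAMP read by HTRF (665/620 nm).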

[18] = target: D(2) dopamine receptor (Homo sapiens) (UniProt P14416); assay: Dopamine D2 receptor (DRD2) small molecule antagonists, cell-based qHTS assay (AID 1963595; active = well fitted inhibition curve with a large enough effect in the signal ratio in the repeat runs, with a control signal flat; the % refers to the signal ratio; also: potency is read from the fitted curve at half-maximal effect)
Summary of the method: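 Stable D2 receptor HEK293 line, 24 h after seeding. Compound preincubated 10 min, then quinpirole (12 nM) with forskolin analogue NKH477 (200 nM), 30 min, room temperature. Detection by time-resolved FRET of cAMP.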

[19] = cAMP Responsive Elements (CRE) small molecule agonists, cell-based qHTS assay (AID 1963590)
Summary of the method: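 A CRE-responsive beta-lactamase reporter in HEK 293T cells was used. Treatment ran 3 h at 37 C; detection used LiveBLAzer B/G FRET substrate for 2 h at room temperature.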

[20] = p53 small molecule agonists, cell-based qHTS assay: qHTS cell viability counter screen (AID 1963581); also: nearly all actives have a fitted effect of over 45% in size
Summary of the method: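 Following 5 h attachment, HCT-116 p53RE-bla cells took up compound for 16 h at 37 C; the reporter was read with B/G FRET substrate (2 h RT), and viability then via CellTiter-Glo ATP luminescence.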

Measured: Potency

Muscarinic acetylcholine receptor M1 (Homo sapiens), sequence (P11229 whole entry, looked up): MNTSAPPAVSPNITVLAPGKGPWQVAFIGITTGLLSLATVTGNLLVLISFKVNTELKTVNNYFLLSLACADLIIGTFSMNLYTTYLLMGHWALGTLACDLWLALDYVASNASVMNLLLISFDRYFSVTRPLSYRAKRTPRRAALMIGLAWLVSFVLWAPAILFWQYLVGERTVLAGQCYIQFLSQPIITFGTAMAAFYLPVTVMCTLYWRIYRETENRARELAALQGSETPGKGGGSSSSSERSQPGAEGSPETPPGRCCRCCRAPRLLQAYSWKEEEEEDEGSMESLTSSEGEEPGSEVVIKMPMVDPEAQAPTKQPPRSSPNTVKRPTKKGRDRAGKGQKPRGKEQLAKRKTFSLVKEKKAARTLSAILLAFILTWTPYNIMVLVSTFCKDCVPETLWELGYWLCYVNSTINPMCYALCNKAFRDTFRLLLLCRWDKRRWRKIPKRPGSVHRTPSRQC
Beta-2 adrenergic receptor (Homo sapiens), sequence (P07550 whole entry, looked up): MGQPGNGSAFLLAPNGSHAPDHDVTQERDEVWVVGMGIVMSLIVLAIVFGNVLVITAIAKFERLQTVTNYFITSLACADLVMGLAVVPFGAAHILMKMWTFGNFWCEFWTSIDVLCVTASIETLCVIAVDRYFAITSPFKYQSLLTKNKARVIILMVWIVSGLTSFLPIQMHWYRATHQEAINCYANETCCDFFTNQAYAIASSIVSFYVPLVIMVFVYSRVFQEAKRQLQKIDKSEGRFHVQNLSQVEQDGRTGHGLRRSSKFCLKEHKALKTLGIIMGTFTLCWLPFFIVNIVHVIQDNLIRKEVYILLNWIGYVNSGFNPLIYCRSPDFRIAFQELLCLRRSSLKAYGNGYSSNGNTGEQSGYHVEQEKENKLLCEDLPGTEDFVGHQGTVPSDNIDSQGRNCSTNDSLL
KiSS-1 receptor (Homo sapiens), sequence (Q969F8 whole entry, looked up): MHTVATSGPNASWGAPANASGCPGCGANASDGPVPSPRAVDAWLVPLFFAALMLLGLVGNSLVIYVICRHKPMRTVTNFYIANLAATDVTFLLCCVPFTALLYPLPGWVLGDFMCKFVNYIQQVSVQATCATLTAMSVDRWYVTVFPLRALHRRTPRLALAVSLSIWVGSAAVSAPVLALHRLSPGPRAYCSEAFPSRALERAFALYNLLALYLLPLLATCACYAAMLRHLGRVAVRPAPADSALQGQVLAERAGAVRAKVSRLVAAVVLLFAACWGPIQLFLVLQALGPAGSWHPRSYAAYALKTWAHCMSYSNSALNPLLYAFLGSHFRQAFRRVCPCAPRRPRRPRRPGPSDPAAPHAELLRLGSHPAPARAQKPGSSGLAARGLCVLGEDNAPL
Gonadotropin-releasing hormone receptor (Homo sapiens), sequence (P30968 whole entry, looked up): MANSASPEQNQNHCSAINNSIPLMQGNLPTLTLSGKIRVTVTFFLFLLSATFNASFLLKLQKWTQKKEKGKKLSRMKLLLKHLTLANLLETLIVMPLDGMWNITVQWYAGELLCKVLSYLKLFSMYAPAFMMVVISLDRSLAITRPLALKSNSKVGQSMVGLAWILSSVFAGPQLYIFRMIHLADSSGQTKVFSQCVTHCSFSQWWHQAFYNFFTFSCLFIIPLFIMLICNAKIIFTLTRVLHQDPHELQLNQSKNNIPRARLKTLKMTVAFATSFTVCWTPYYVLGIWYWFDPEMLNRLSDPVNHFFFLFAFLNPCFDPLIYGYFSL
D(2) dopamine receptor (Homo sapiens), sequence (P14416 whole entry, looked up): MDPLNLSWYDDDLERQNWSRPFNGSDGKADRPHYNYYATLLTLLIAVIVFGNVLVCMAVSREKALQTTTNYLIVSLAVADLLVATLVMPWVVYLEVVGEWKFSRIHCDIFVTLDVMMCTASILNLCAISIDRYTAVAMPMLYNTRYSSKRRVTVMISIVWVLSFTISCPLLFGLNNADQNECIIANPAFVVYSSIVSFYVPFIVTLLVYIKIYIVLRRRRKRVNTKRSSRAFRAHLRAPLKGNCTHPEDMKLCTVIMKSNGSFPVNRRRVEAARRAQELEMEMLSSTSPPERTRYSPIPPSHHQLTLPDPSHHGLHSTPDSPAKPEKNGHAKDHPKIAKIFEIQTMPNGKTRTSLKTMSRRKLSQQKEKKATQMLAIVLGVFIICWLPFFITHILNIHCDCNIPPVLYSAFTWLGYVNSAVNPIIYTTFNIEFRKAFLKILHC
5-hydroxytryptamine receptor 2A (Homo sapiens), sequence (P28223 whole entry, looked up): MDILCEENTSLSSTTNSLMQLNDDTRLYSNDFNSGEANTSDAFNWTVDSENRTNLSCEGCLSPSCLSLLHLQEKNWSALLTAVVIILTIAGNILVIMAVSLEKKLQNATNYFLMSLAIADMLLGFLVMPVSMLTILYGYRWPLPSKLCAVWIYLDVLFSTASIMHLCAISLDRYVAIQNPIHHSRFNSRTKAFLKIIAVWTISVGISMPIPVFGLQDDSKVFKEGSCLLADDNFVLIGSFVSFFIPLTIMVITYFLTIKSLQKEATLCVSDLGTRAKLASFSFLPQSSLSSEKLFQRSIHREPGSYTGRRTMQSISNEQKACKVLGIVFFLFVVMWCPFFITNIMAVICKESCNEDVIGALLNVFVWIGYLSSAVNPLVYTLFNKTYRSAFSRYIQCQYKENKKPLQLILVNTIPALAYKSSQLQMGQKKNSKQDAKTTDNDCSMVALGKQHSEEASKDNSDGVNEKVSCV

O=C1C=CC(=O)C=C1
not listed: [19] | [20]
inactive: all other assays above

CNC(=O)NC(O)C(Cl)(Cl)Cl (configuration not stated)
not listed: [10] | [18] | [20]
inactive: all other assays above

C=CC(=O)NC(C)(C)CC(C)=O
not listed: [11] | [18] | [20]
inactive: all other assays above

O=S(=O)(c1ccc(Cl)cc1)c1cc(Cl)c(Cl)cc1Cl
active: [2] 48.5 µM
not listed: [10] | [18] | [20]
inactive: all other assays above

CC(C)C1(C)N=C(c2ncccc2C(=O)O)NC1=O (configuration not stated)
not listed: [9]
inactive: all other assays above

N#Cc1c(Cl)c(Cl)c(Cl)c(C#N)c1Cl
active: [1] 2.68 µM and 2.73 µM | [2] 950 nM and 969 nM | [8] 25.2 µM and 18.2 µM | [18] 15.1 µM and 4.86 µM
not listed: [10] | [15] | [19] | [20]
inactive: all other assays above

Cc1cccc(C)c1NC(=O)CN1CCCC1=O
not listed: [9] | [18]
inactive: all other assays above
